Results taken from PubChem BioAssay AID565 (University of Pittsburgh Molecular Library Screening Center, 2006).
The whole screen tested about 65,000 compounds, of which about 1,200 (1.8%) were called active. The entries come from a sample that favours actives as a whole. A number with no mark means an inactive call. Rule as the data show it: active = inhibition above about 50%; inactive = the rest.

What follows are compounds tested against Gag-Pol polyprotein (Human immunodeficiency virus type 1 group M subtype B (isolate HXB2)) (UniProt P04585) (assay: HIV-1 RT RNase H inhibitors, primary screen, biochemical, fluorescence (AID 565)). Conditions: RT-RNase H RNA/DNA duplex cleavage, at 10 µM, stronger effect = higher value.

Compound | inhibition
Cc1ccc(-c2nnc(SC(C)C#N)n2N)cc1 (stereo not drawn) | -0.02%
Cc1nc(C)c(C(=O)Nc2cccc(C)c2C)o1 | 52.9% (active)
c1coc(-c2nc3nc4ccccc4n3nc2-c2ccco2)c1 | -3.81%
COCCCNC(=O)COc1cc(C)c(Cl)c(C)c1 | -96.5%
Cc1nc2ccccc2c(=O)n1CCCn1ccnc1 | -6.99%
CCn1cc(NC(=O)Nc2ccc(OC)c(OC)c2)c(C(N)=O)n1 | 9.07%
Cc1c(C(=O)CN2CCOCC2)[nH]c2ccccc12 | -6.56%
CCC(Sc1nncn1C)C(=O)Nc1nnc(-c2ccc(Cl)cc2)s1 (stereo not drawn) | -2.44%
O=C(c1ccccc1)N1CCN(C(=O)N2CCCCC2)CC1 | -10.1%
CNC(=O)CN1C(=O)c2ccccc2S1(=O)=O | 4.74%
OC1CN=C2Sc3ccccc3N2C1 (stereo not drawn) | -8.76%
COc1ccc(C2C(C#N)=C(N)Oc3n[nH]c(C)c32)cc1CN1CCN(c2ccc(F)cc2)CC1 (stereo not drawn) | -5.93%
Cc1ccc(Cn2nnnc2CN2CCC(n3nnc4ccccc43)CC2)cc1 | 68.7% (active)
CC1Oc2ccccc2N(Cc2cccnc2)C1=O (stereo not drawn) | -1.88%
O=c1nc2s/c(=C\c3ccco3)c(=O)n2nc1Cc1ccccc1 | 5.64%
CCN(CC)c1ccc2cc(C(=O)O)c(=O)oc2c1 | -8.5%
COc1ccc(-c2nn3c(-c4ccccc4)nnc3s2)cc1OC | -38.4%
O=C(OCc1nnc(-c2ccccc2)o1)c1ccc2c(c1)C(=O)N(CCc1ccccc1)C2=O | 16.2%
CCN(CC)CCCN1C(=O)C(=O)/C(=C(/O)c2c(C)nc3ccccn23)C1c1ccc(C)o1 (stereo not drawn) | -7.5%
CC(=O)N1CCN(c2ccc(NCc3ccc(C(C)C)cc3)cc2)CC1 | -16.6%
Cn1c(CC(=O)Nc2ccccc2)nnc1SCC(=O)c1ccccc1 | 50.1% (active)

Compound | inhibition
Nc1ccc(-c2nnc(-c3ccc(-c4ccccc4)cc3)o2)cc1 | 80.5% (active)
c1ccc(CCn2nnnc2CN2CCN(C3CCCC3)CC2)cc1 | -0.5%
CCCOC(=O)Nc1ccccc1C(N)=O | -29.1%
CCOc1ncccc1C(=O)OCc1cn2cc(Cl)ccc2n1 | -19.9%
COc1cc(-c2nn3c(-c4cccc(C)c4)nnc3s2)cc(OC)c1OC | -7.33%
O=C(NCCC1=CCCCC1)C1CCN(Cc2cnn(-c3ccccc3)c2-n2cccc2)CC1 | -3.34%
COc1ccc(C(=O)NC(=O)CSc2nnc(-c3ccco3)n2-c2ccccc2)cc1 | -5.53%
CCCCC(=O)N(c1ccc(OC)cc1)C1C=CS(=O)(=O)C1 (stereo not drawn) | -0.43%
O=S(=O)(c1ccc2ccccc2c1)N1CCN(S(=O)(=O)N2CCOCC2)CC1 | -6.43%
CCOC(=O)c1sc(/N=C/Nc2nc(C)c(C(=O)OCC)s2)nc1C | 66.5% (active)
Cc1ccc2nc(NC3=NCN(CCc4ccccc4)CN3)nc(C)c2c1 | 11.4%
Cc1ccc2c(c1)sc1ncc(NC(=O)c3ccccc3)c(=O)n12 | 68.4% (active)
CCOc1cc(/C=N/O)cc(Br)c1OC | -18.2%
CCOC(=O)CSc1nnc(-c2ccncc2)o1 | -9.52%
CCCCOC(=O)CNc1nnc(SCC(=O)OCC)[nH]c1=O | 55.9% (active)
COC(=O)Cc1nc2ccccc2[nH]1 | -25.6%
Brc1ccc(Nc2c3c(nc4ncnn24)CCC3)cc1 | -1.42%
CC(=O)Oc1ccc(C)cc1N1C(=O)c2ccc(C(=O)O)cc2C1=O | -4.48%
N#Cc1c(N)sc2c1CCN(C(=O)OCc1ccccc1)C2 | 52% (active)
Cc1nc(NC(=O)CCC(=O)O)sc1C(=O)N(C)C | 0.73%
COc1ccc(N2CCN(C(=O)CSc3nc4cc(OC)c(OC)cc4cc3C#N)CC2)cc1 | 36.4%

Compound | inhibition
Cc1ccccc1OCC(=O)Nc1ccc(N2CCN(C(=O)C(C)C)CC2)c(Cl)c1 | -29%
CCOc1cc(-c2noc(CCC(=O)N3CCOCC3)n2)ccc1OC | -9.69%
CCc1c(C)sc(NC(=O)c2ccc(Br)o2)c1C(=O)OC | -67.1%
C/C(=N\O)C1(C)N(O)C(C)(C)C(c2ccc(Br)cc2)=[N+]1[O-] (stereo not drawn) | -4.23%
COc1ccc(NC(=O)CN2CCN(S(=O)(=O)c3ccc(F)cc3)CC2)cc1Cl | -9.57%
CCN(CC)S(=O)(=O)c1ccc2nc(CSc3nnnn3-c3ccc(O)cc3)[nH]c2c1 | 10.6%
Cn1c(=O)[nH]c(=O)c2c1nc(CN(Cc1ccccc1)Cc1ccccc1)n2CCN1CCOCC1 | -6.59%
COCCNC(=O)C(c1ccc(C)o1)N(Cc1ccccc1)C(=O)Cn1nnc2ccccc21 (stereo not drawn) | 5.47%
O=C(COc1ccc(S(=O)(=O)NCCc2ccccc2)cc1)N1CCCC1 | -8.41%
O=C(CN1CCN(CC(=O)Nc2ccc3c(c2)OCO3)CC1)Nc1ccc(F)cc1 | -10.3%
Cc1cccc(NC(=O)CSc2nnc(CCCCCNC(=O)OC(C)(C)C)o2)c1C | -13.1%
CCOC(=O)N1CCC(NC(=O)c2cnn3ccccc23)CC1 | -4.53%
COC(=O)Nc1nc2ccc(Sc3ccccc3)cc2[nH]1 | 82.8% (active)
CCOC(=O)c1sc(NC(=O)c2cc(S(=O)(=O)N3CCOCC3)ccc2C)nc1C | 3.07%
Clc1ccc(Cc2nnc(-c3cccs3)o2)cc1 | -42.9%
Cc1cccc(-n2c(N)c(C(=O)N3CCN(C)CC3)sc2=S)c1 | 90.6% (active)
O=C(O)C1CCCN(S(=O)(=O)c2cccc3cccnc23)C1 (stereo not drawn) | -3.84%
CCOC(=O)CNC(=O)c1nn(-c2cccc(OC)c2)c(=O)c2ccccc12 | -9.52%
CCOc1cccc(-n2nnnc2-c2ccc(OC)cc2)c1 | -27.8%
O=c1c2ccccc2nc(CSc2nnnn2-c2ccccc2)n1-c1ccccc1 | 52% (active)
Cc1ccc2cccc(O)c2[n+]1[O-] | 63.1% (active)
